The values below come from PubChem BioAssay (NCATS).

What all share (assay): Primary qHTS to identify gynecologic anti-cancer compounds using libraries of approved drugs and bioactive compounds (AID 1345084); note: nearly all actives have a fitted effect of over 55% in size
(In general: qHTS replaces the single test concentration by a dilution series.)

One assay has as its system C33A. Conditions: Gynecologic cancer cell panel viability, ATPlite luminescence, 48 h; series mostly up to 57.5 µM. The method, boiled down: (§1)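 Cells, 1,000 per well, were allowed to settle for 16 h at 37 C before compound addition. Five concentrations were tested for 48 h, and viability was read by ATPlite luminescence after 15 min at room temperature.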
Another assay has as its system CAOV3. Conditions: Gynecologic cancer cell panel viability, ATPlite luminescence, 48 h; series mostly up to 57.5 µM. The method, boiled down:
as §1
In general terms: ATP-based viability assays read luminescence as a measure of living cells.

The subject of a further assay is CASKI. To be noted: Gynecologic cancer cell panel viability, ATPlite luminescence, 48 h; series mostly up to 57.5 µM. In a few lines: as §1
Another assay concerns Es-2. Conditions: Gynecologic cancer cell panel viability, ATPlite luminescence, 48 h; series mostly up to 57.5 µM. In a few lines: as §1
Another assay relates to HeLa. To be noted: Gynecologic cancer cell panel viability, ATPlite luminescence, 48 h; series mostly up to 57.5 µM. In a few lines:
as §1

The next assay concerns Hek293T. To be noted: Gynecologic cancer cell panel viability, ATPlite luminescence, 48 h, control line for the selectivity index; series mostly up to 57.5 µM. In a few lines:
as §1

The test system of a further assay is JEG-3. Conditions: Gynecologic cancer cell panel viability, ATPlite luminescence, 48 h; series mostly up to 57.5 µM. The method, boiled down:
as §1

Inconclusive results are not listed. A number with no mark means an inactive call. Calls of active or inactive are those of the source. Calls come from the whole dose curve; as a rule, active = well fitted cell-killing curve with a large enough effect; inconclusive = small, poorly fitted or top-dose-only effect, or effect the other way; inactive = flat fitted curve, though single readings scatter.
% is set by controls: 0 for no effect and ±100 for the full control effect; potency is the fitted concentration of half-maximal effect.

Take `C=C[C@](C)(O)CC[C@H]1C(C)=CC(=O)[C@H]2C(C)(C)CCC[C@]12C`: the Potency result in the assay on C33A, in the assay on CAOV3, with CASKI, in the assay on Es-2, in the assay on HeLa and with Hek293T was “inactive” each time. In the assay on JEG-3, the Potency entry is “inactive”.

`COC1=CC(=O)C=C(C)C12Oc1c(Cl)c(OC)cc(OC)c1C2=O` (stereo not drawn): the Potency result in the assay on C33A, in the assay with CAOV3, in the assay with CASKI, in the assay with Es-2, with HeLa and with Hek293T was “inactive” each time. Moreover, in the assay with JEG-3, the Potency entry was “inactive”.

For `C=CC1(C)CC(O)C(C(=C)C(=O)OC)C(O)C1C(=C)CO` (stereo not drawn), the Potency entry in the assay with C33A, in the assay on CAOV3, in the assay on CASKI, in the assay on Es-2, in the assay with HeLa and with Hek293T was “inactive” each time. Moreover, the Potency entry in the assay with JEG-3 was “inactive”.

With `Cc1ccccc1CN1CCn2c1nc1c(c2=O)CN(Cc2ccccc2)CC1`, the Potency result in the assay on C33A, in the assay with CAOV3, in the assay with CASKI, in the assay on Es-2, in the assay on HeLa and in the assay on Hek293T was “inactive” throughout. Further, the Potency entry in the assay with JEG-3 is “inactive”.

On to `COc1ccc(S(=O)(=O)n2cnc3cc(C)c(C)cc32)cc1`, for which the Potency entry in the assay with C33A, in the assay on CAOV3, in the assay on CASKI, in the assay on Es-2, in the assay with HeLa and in the assay with Hek293T was “inactive” throughout. The Potency entry with JEG-3 was “inactive”.

Turning to `NS(=O)(=O)Nc1ncnc(OCCOc2ncc(Br)cn2)c1-c1ccc(Br)cc1`, the Potency result with C33A, in the assay on CAOV3, with CASKI, in the assay with Es-2, in the assay on HeLa and in the assay on Hek293T was “inactive” in each case. The Potency entry with JEG-3 is “inactive”.

For the compound `COC1=CC(=O)O/C1=C(/OC)[C@@H]1O[C@H]1c1ccccc1`, the Potency result in the assay with C33A, with CAOV3, in the assay on CASKI, in the assay on Es-2, in the assay with HeLa and in the assay on Hek293T was “inactive” throughout. Moreover, the Potency result with JEG-3 was “inactive”.

For `Cc1cc(-c2nc3cc(F)ccc3s2)ccc1NC(=O)[C@@H](N)CCCCN`, the Potency is 17.8 µM (active) with C33A; 28.2 µM (active) in the assay on CAOV3; 14.1 µM (active) in the assay with CASKI; 15.8 µM (active) in the assay with Es-2; 14.1 µM (active) in the assay on HeLa; 12.6 µM (active) in the assay on Hek293T. Besides, the Potency with JEG-3 is 14.1 µM (active).

With `COc1cc2c(cc1O)C1(Cc3ccc4c(c3C1O)OCO4)[N+](C)([O-])CC2` (stereo not drawn), the Potency result with C33A, in the assay with CAOV3, in the assay with CASKI, in the assay with Es-2, in the assay with HeLa and in the assay with Hek293T was “inactive” throughout. Moreover, in the assay on JEG-3, the Potency entry was “inactive”.

As to `CC(=O)O[C@@H]1CC[C@@]2(C)[C@H](CC[C@@H]3[C@@H]2C[C@H](OC(C)=O)[C@]2(C)[C@@H](C(C)=O)CC[C@@H]32)C1`, the Potency result in the assay with C33A, in the assay on CAOV3, in the assay on CASKI, in the assay on Es-2, in the assay with HeLa and with Hek293T was “inactive” each time. Moreover, the Potency entry with JEG-3 was “inactive”.

Consider `CC(=O)O[C@@H]1C[C@@]23C[C@@]24CC[C@H](O[C@@H]2OC[C@H](O)[C@H](O)[C@H]2O)C(C)(C)[C@@H]4CC[C@H]3[C@]2(C)[C@@H](O)C34O[C@H](C[C@@H](C)[C@@H]3[C@@]12C)[C@@H](C(C)(C)O)O4`, for which the Potency entry in the assay with C33A, in the assay with CAOV3, in the assay with CASKI, in the assay on Es-2, in the assay on HeLa and with Hek293T was “inactive” in each case. Also, the Potency result with JEG-3 is “inactive”.

Consider `CCCCC1CCC(c2nc(-c3ccncc3)no2)CC1` (stereo not drawn), for which the Potency result with C33A, in the assay on CAOV3, in the assay with CASKI, in the assay on Es-2, with HeLa and in the assay with Hek293T was “inactive” each time. Besides, in the assay on JEG-3, the Potency result is “inactive”.

`C=C(CCC1C(C)(O)CCC2C(C)(C)C(O)CCC12C)C(O)CO` (stereo not drawn): the Potency result in the assay with C33A, in the assay on CAOV3, in the assay on CASKI, in the assay with Es-2, with HeLa and in the assay on Hek293T was “inactive” throughout. Also, the Potency result with JEG-3 is “inactive”.

For `CCNC(=O)N1CCCN(c2ccc(C(=O)NCCc3ccc(Cl)cc3Cl)cc2NC(=O)c2cccc(Cl)c2)CC1`, the Potency entry with C33A, in the assay with CAOV3, in the assay on CASKI, in the assay with Es-2, in the assay with HeLa and with Hek293T was “inactive” each time. Moreover, the Potency entry in the assay with JEG-3 was “inactive”.

Turning to `Cc1ccccc1C(C(=O)NC1CCCCC1)N(C(=O)Cn1cnc2ccccc21)c1cccc(F)c1` (stereo not drawn), the Potency result in the assay with C33A, in the assay on CAOV3, with CASKI, in the assay with Es-2, in the assay with HeLa and in the assay on Hek293T was “inactive” throughout. Also, in the assay with JEG-3, the Potency entry is “inactive”.

Turning to `Cn1ncc2cc(-c3cnc(N)c(Cl)c3N3CCC4(CCNC4=O)CC3)ccc21`, the Potency result in the assay with C33A, in the assay with CAOV3, in the assay with CASKI, in the assay on Es-2, in the assay on HeLa and in the assay with Hek293T was “inactive” each time. In the assay with JEG-3, the Potency result is “inactive”.

Turning to `CN(C)S(=O)(=O)c1ccc(NC(=S)N2CCC(C(O)(c3ccccc3)c3ccccc3)CC2)cc1`, the Potency result with C33A, with CAOV3, in the assay on CASKI, in the assay with Es-2, in the assay with HeLa and with Hek293T was “inactive” throughout. In addition, in the assay with JEG-3, the Potency entry is “inactive”.

As for `COc1ccc(S(=O)(=O)Nc2cc(Cl)cc(Cl)c2OC)cc1N1CCNCC1`, the Potency result in the assay on C33A, in the assay with CAOV3, in the assay on CASKI, in the assay with Es-2, in the assay on HeLa and in the assay with Hek293T was “inactive” each time. Besides, the Potency entry in the assay on JEG-3 was “inactive”.

For `CCC[C@H](N[C@H]1CCc2cc(F)cc(F)c2C1)C(=O)Nc1cn(C(C)(C)CNCC(C)(C)C)cn1`, the Potency entry with C33A, in the assay on CAOV3, in the assay with CASKI, in the assay on Es-2, in the assay on HeLa and in the assay on Hek293T was “inactive” throughout. In the assay with JEG-3, the Potency result is “inactive”.

With `CC1(C)CC[C@]23CO[C@@]4(CCC5[C@@]6(C)CC[C@H](O[C@@H]7OC[C@H](O[C@@H]8O[C@H](CO)[C@@H](O)[C@H](O)[C@H]8O[C@@H]8OC[C@@H](O)[C@H](O)[C@H]8O)[C@H](O)[C@H]7O)[C@@](C)(CO)C6CC[C@@]5(C)[C@]4(C)CC2=O)[C@@H]3C1` (stereo partly drawn), the activity change, negative = cytotoxicity was -27.4% [at 11.6 µM] in the assay on C33A; 7.02% [at 11.6 µM] in the assay on CAOV3; -3.31% [at 11.6 µM] in the assay with CASKI; 9.11% [at 11.6 µM] in the assay with Es-2; 16.9% [at 11.6 µM] in the assay with HeLa; 5.05% [at 11.6 µM] in the assay with Hek293T. Moreover, in the assay with JEG-3, the activity change, negative = cytotoxicity is -8.75% [at 11.6 µM].

Turning to `CCc1ccc(-c2nc(CSCC(=O)NCCc3ccccc3)c(C)o2)cc1`, the Potency result in the assay with C33A, in the assay on CAOV3, in the assay on CASKI, with Es-2, in the assay with HeLa and with Hek293T was “inactive” in each case. Further, the Potency result in the assay on JEG-3 was “inactive”.

For `C=C1C(=O)OC2CC3(C)C(O)C(=O)C=C(C)C3CC12` (stereo not drawn), the Potency entry in the assay with C33A, with CAOV3, in the assay with CASKI, with Es-2, with HeLa and in the assay with Hek293T was “inactive” each time. In the assay on JEG-3, the Potency entry is “inactive”.

In the case of `O=C(NCCN1CCN(c2cccc3ccc(O)cc23)CC1)c1ccc(F)cc1`, the Potency entry in the assay with C33A, with CAOV3, in the assay with CASKI, in the assay with Es-2, with HeLa and in the assay with Hek293T was “inactive” each time. Also, the Potency entry in the assay on JEG-3 was “inactive”.

`C=C1C(=O)O[C@@H]2C[C@H](C)C3=CC(=O)[C@H](O)[C@@]3(C)C[C@H]12`: the Potency entry in the assay on C33A, in the assay on CAOV3, in the assay on CASKI, in the assay with Es-2, with HeLa and with Hek293T was “inactive” each time. Besides, the Potency entry in the assay on JEG-3 is “inactive”.
